High-throughput results (PubChem BioAssay)
Rows were chosen to be rich in hits. Some 15% of all compounds tested hit in one or more screens of this group.
Pf growth 96h: Primary qHTS for delayed death inhibitors of the malarial parasite plastid, 96 hour incubation. P. falciparum luciferase reporter growth, 96 h. Potency, µM (top dose mostly 28.7 µM), for inactives: at the top dose activity change, negative = inhibition, hits mostly inhibitors. 6.9% of 320,000 active; further: potency means the concentration at half of the fitted maximal effect; on the % scale 0 is the no-effect control and ±100 the full control effect
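Delayed-death screen, second-generation endpoint: infected erythrocytes, 2% hematocrit, 0.05% parasitemia final; 96 hours at 37 C, 5% CO2; luciferase detection reagent; luminescence decrease equals reduced growth.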
HCMV inh: qHTS Assay for inhibitors of the human cytomegalovirus (HCMV). HFF cells, HCMV-luciferase reporter, 72 h; stronger effect = lower value. activity change, negative = inhibition, % at 57.5 µM. 4.5% of 410,000 active. AID 1259415, 2018; in the data active means activity change below about -60%; inconclusive means no clear call, values can overlap the other calls; inactive means above about -39%; further: on the % scale 0 is the no-effect control and ±100 the full control effect
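After 16 h attachment at 37C, HFF cells received test compound and HCMV-luciferase (1 PFU/cell); reporter luminescence read 72 h later, data normalized against buffer-only and known inhibitor Salinomycin.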
Pf growth 48h: Primary qHTS for delayed death inhibitors of the malarial parasite plastid, 48 hour incubation. 5.9% of 310,000 active. AID 504832, 2011. Potency, µM (titrated, usually from 28.7 µM), for inactives: at the top dose activity change, negative = inhibition, usual class: inhibitors. P. falciparum luciferase growth in erythrocytes, 48 h; further: potency means the concentration at half of the fitted maximal effect; on the % scale 0 is the no-effect control and ±100 the full control effect
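Luminescence readout; reporter = integrated firefly luciferase in P. falciparum. RBC culture at 2% hematocrit, 0.1% parasitemia final, 37 C/5% CO2; decreased signal taken as growth inhibition.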
SARS PLpro yeast: qHTS of Yeast-based Assay for SARS-CoV PLP; Potency, µM (doses to about 32.9 µM), for the others: at the highest dose activity, positive = growth rescue, most hits filed as activators; S. cerevisiae expressing SARS-CoV PLpro, growth rescue; 0.19% of 330,000 active; calls by dose curve; further: potency means the concentration at half of the fitted maximal effect; 0% is about no effect; nearly all actives have a fitted effect of over 55% in size
Sm TGR block: qHTS Assay for the Inhibitors of Schistosoma Mansoni Peroxiredoxins; Schistosoma mansoni thioredoxin glutathione reductase (TGR), Q962Y6; purified TGR, DTNB reduction, TNB absorbance 405 nm; Potency, µM (series often up to 114 µM), for the others: at the highest dose activity change, negative = inhibition, hits mostly inhibitors; 3% of 360,000 active; AID 485364, 2010; further: potency means the concentration at half of the fitted maximal effect; on the % scale 0 is the no-effect control and ±100 the full control effect; nearly all actives have a fitted effect of over 60% in size
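Kinetic colorimetric format: TGR-catalysed, NADPH-driven DTNB reduction monitored via TNB absorbance. Enzyme dispensed at 20 nM; compound exposure 15 min at room temperature before reaction start.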
HCV inh: qHTS Assay for Inhibitors of Hepatitis C Virus (HCV); Potency, µM (doses to about 41.8 µM), inactives show at the highest dose activity change, negative = inhibition, hits mostly inhibitors; AID 651820, 2012; Huh7.5.1 HCVcc-Cre infection, luciferase reporter, 44 h; 3.4% of 340,000 active; further: potency means the concentration at half of the fitted maximal effect; on the % scale 0 is the no-effect control and ±100 the full control effect
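Whole-lifecycle infectious HCVcc-Cre system; cells 1,000/well, compound then virus (~0.5 moi) added 4 h after plating, 44 h culture. Luciferase read 15 sec following 15 min substrate incubation, room temp.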
* marks the source's active call; other numbers are inactive results; i = inactive; ? = inconclusive; · = no result given; [ ] = remark or other dose. Unless noted, the call rests on the fitted dose curve; in most records, active means well fitted curve in the direction sought with a large enough effect; inconclusive means small, poorly fitted or top-dose-only effect, or another doubt; inactive means no such curve, though single readings can be large; an effect the other way counts as inactive or inconclusive.

SMILES	Pf growth 96h	HCMV inh	Pf growth 48h	SARS PLpro yeast	Sm TGR block	HCV inh
CCN1CCN(c2nc3c(C)cccn3c(=O)c2/C=C(\C#N)C(=O)NC)CC1	-5%	-72*	3%	0%	5%	7%
CC1(C)O[C@H]2[C@@H](O1)[C@@H](C(=O)Nc1ccc(F)c(F)c1)O[C@@H]1OC(C)(C)O[C@@H]12	·	11	·	·	-1%	·
CCN(CC)CCNCC(=O)N1c2ccccc2CCc2ccc(NC(=O)OC)cc21	?	9	?	-4%	17%	5%
CCOC(=O)c1cccn1C1C(=O)N(Cc2ccc(OC)cc2)c2ccccc21 (stereo unspecified)	·	-27	·	·	·	·
O=c1cc(-c2ccccc2)n2c(SCc3ccc([N+](=O)[O-])cc3)nnc2[nH]1	·	-1	·	·	-4%	·
COC(=O)C(Cc1c[nH]c2ccccc12)NC(C)=O (stereo unspecified)	4.1µM*	-1	-6%	13%	0%	11%
CCC[C@H]1[C@@H](NS(=O)(=O)c2cccc(C)c2)CC[C@@]23CCCN2C(=O)CCC[C@@H]13	·	35	·	·	·	·
CCOC(=O)/C=C1\SC(C)C(=O)N1CC(=O)N(CCC#N)c1ccccc1 (stereo unspecified)	?	-19	-2%	11%	-20%	4%
CCc1cc(C(=O)N=Nc2c(O)[nH]c3ccc([N+](=O)[O-])cc23)c2ccccc2n1	?	-19	-10%	14%	-21%	?
CCn1c(=O)c([N+](=O)[O-])c(NC2CCS(=O)(=O)C2)c2ccccc21 (stereo unspecified)	-5%	-16	0%	0%	-10%	3%
CCN(CC)CC(O)c1cccn1-c1ccc(CNC(=O)NC(C)C)cc1 (stereo unspecified)	-9%	-66*	?	-2%	-3%	18%
O=C(CSc1nc(-c2ccccc2)no1)N1CCN(c2ccc(F)cc2)CC1	·	-1	·	·	-1%	·
O=C(O)c1cccc(S(=O)(=O)N(Cc2ccccc2)c2ccc(Cl)cc2)c1	7%	?	6%	2%	-3%	13%
Cc1nc(N2CCC(C)CC2)c2c(C)c(C(=O)Nc3cccc(C(F)(F)F)c3)sc2n1	-24%	11	?	-1%	13%	?
O=S(=O)(CCSc1nc2ccccc2s1)c1nc2ccccc2s1	37%	-85*	12µM*	-60%	0.1µM*	?
CCc1c(C)c(C#N)c2nc3ccccc3n2c1-n1nc(C)cc1C	0%	11	-16%	-15%	1%	5%
Cc1ccc(C)c(NC(=S)N/N=C2/CCCCc3ccccc32)c1	4.1µM*	-71*	8.3µM*	?	-3%	?
COC1OC(CO)C(OC2OC(C(=O)O)C(OC3OC(COS(=O)(=O)O)C(OC4OC(C(=O)O)C(OC5OC(CO)C(OC6OC(C(=O)O)C(OC7OC(COS(=O)(=O)O)C(OC8OC(C(=O)O)=C[C@H](O)C8OS(=O)(=O)O)C(O)C7NC(C)=O)[C@@H](O)C6O)C(O)C5NC(C)=O)[C@@H](O)C4O)C(O)C3NC(C)=O)[C@@H](O)C2O)C(O)C1NC(C)=O (stereo partly specified)	7.6µM*	·	12µM*	·	·	·
CCOc1cc(/C=N/NC(=O)c2ccc(N(C)S(=O)(=O)c3ccccc3)cc2)ccc1OC	-1%	34	-16%	0%	20%	8.9µM*
Cc1ccc(C)c(S(=O)(=O)N2CCN(C(=O)c3n[nH]c(=O)c4ccccc34)CC2)c1	?	-2	?	3%	-15%	-3%
COc1cccc(/C=C2\N=C(c3c(-c4ccccc4)noc3C)OC2=O)c1	24%	?	8%	7%	-1%	1%
COC(=O)c1c(C(=O)OC)c(-c2ccc(C)cc2)n2c1CCC2	?	-33	0%	1%	8%	?
O=C(CCNc1ccc(Cc2ccncc2)cc1)c1cccc([N+](=O)[O-])c1	8%	23	1%	-3%	-2%	-14%
C[C@@H]1CCCCO[C@@H](CN(C)S(=O)(=O)c2cn(C)cn2)[C@@H](C)CN([C@H](C)CO)C(=O)c2cc(N(C)C)ccc2O1	·	-11	·	·	·	·
Nc1sc(-c2ccccc2)c(Cc2ccccc2)c1C(=O)O	5%	14	6%	1%	-2%	12%
SMILES	Pf growth 96h	HCMV inh	Pf growth 48h	SARS PLpro yeast	Sm TGR block	HCV inh
CCN(CC)CCn1c(=N)n(CC(O)c2ccc(OC)c(OC)c2)c2ccccc21 (stereo unspecified)	4%	6	9.3µM*	0%	·	-12%
Cc1cc(=O)[nH]c(-n2nc(C)c(Oc3ccccc3O)c2C)n1	11%	9	?	-10%	1%	-22%
CCOC(=O)N1CCC(Nc2c(N3CCN(c4cc(Cl)ccc4C)CC3)c(=O)c2=O)CC1	4.7µM*	?	·	6%	0%	10µM*
CCOC(=O)c1sc(NC(=O)CSc2nnnn2-c2ccc(C)c(C)c2)nc1C	2.3µM*	-7	24%	-7%	8%	16%
Cc1ccc(C(=O)Nc2ccccc2C(=O)NC(C(=O)O)C(C)C)cc1 (stereo unspecified)	?	34	12µM*	-2%	2%	-3%
O=S(=O)(Cc1ccccc1Cl)Nc1ccccn1	·	-13	-9%	4%	25µM*	10%
COC(=O)CCCC1=CC2=C(c3ccccc3)C(=O)C(C)(OC(=O)C3CCCC3)C(=O)C2=CN1C(CO)CO (stereo unspecified)	?	-16	29%	-4%	40µM*	15%
CC(C)Nc1ncnc2c1ncn2[C@H]1CN(Cc2ccc(-c3ccccc3)cc2)C[C@@H](CO)O1	·	-66*	·	·	·	·
O=C(/C=C/c1ccccc1)Nc1ccc2c(c1)OCCO2	?	16	73%	-4%	4%[57.1 µM]	-18%
CCCCCCC(=O)Cc1cc(OC)c(OC)cc1C=C(C(=O)OCC)C(=O)OCC	?	·	?	2%	40µM*	-5%[8.37 µM]
O=C(CCN1C(=O)S/C(=C\c2ccccc2)C1=O)NC1CCS(=O)(=O)C1 (stereo unspecified)	12µM*	11	-7%	?	-4%	5%
Cc1ccc(S(=O)(=O)N2CCC(=O)N(C(COCc3cccc(Cl)c3)Cc3ccccc3)CC2)cc1 (stereo unspecified)	10µM*	-16	8.3µM*	1%	-7%	?
CCSc1nc(-c2ccccc2OC)nc2c1Cc1c(CO)cnc(C)c1O2	·	-35	·	·	-5%	·
CCc1cccc(NC(=O)CCc2c(C)nn(-c3ccc(N4CCCCC4)nn3)c2C)c1	?	?	26%	-44%	11%	?
